From the supplement of paper PMC10849652
Targets with a hit are over-represented here; the source holds about 8,800 in all. About 0.5% of all pairs of compound and target were hits.

Compound: C1=CC=C(C=C1)[C@H](COC2=CC3=C(C=C2)NC(=O)N3)NC(=O)C4=CC=CN(C4=O)CC5=CC(=C(C=C5)F)F
Test: log2 fold change, soluble protein after heating vs DMSO (PISA); higher = thermal stabilisation; K562 lysate, 10 uM; active = over 0.2 and 3.5 SD of the protein, either way, in both replicates (recomputed)
In short: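 Values give the log-two fold change in thermal stability against solvent controls, from duplicates. Crude K562 extract at 1 mg/mL protein, made by dounce homogenisation in PBS pH 7.4 with 1 mM MgCl2, was treated with 10 μM compound for 30 min. After 3 min heating across 48°C-58°C, aliquots were pooled, adjusted to 0.5% NP-40 at 4°C and centrifuged at 21,000xg for 90 min. The supernatant was measured by TMTpro 16plex LC-MS/MS with channel sums equalised.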

Chain of UniProt Q9NZN8 (Q9NZN8 whole entry, looked up): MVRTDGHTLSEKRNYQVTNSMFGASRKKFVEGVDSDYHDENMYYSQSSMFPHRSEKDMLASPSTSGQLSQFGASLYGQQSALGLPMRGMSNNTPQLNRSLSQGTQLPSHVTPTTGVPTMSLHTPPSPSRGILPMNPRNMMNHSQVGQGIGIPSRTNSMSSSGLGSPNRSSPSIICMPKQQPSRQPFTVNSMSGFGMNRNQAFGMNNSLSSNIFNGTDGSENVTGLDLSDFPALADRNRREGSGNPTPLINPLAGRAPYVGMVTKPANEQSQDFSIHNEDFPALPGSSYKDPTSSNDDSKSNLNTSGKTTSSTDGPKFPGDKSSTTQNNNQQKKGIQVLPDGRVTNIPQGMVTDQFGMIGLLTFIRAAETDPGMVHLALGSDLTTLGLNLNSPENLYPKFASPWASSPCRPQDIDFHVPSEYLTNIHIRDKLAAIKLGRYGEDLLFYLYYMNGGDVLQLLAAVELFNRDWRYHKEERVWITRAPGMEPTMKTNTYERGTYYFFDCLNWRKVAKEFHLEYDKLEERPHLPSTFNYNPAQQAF
Chain of UniProt P67870 (P67870 whole entry, looked up): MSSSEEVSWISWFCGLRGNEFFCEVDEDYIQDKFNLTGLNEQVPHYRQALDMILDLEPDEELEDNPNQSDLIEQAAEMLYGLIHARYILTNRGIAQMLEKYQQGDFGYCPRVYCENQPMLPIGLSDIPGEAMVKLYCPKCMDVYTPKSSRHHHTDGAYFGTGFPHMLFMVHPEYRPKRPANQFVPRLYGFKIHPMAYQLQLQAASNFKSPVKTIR
Chain of UniProt Q9H078 (Q9H078 whole entry, looked up): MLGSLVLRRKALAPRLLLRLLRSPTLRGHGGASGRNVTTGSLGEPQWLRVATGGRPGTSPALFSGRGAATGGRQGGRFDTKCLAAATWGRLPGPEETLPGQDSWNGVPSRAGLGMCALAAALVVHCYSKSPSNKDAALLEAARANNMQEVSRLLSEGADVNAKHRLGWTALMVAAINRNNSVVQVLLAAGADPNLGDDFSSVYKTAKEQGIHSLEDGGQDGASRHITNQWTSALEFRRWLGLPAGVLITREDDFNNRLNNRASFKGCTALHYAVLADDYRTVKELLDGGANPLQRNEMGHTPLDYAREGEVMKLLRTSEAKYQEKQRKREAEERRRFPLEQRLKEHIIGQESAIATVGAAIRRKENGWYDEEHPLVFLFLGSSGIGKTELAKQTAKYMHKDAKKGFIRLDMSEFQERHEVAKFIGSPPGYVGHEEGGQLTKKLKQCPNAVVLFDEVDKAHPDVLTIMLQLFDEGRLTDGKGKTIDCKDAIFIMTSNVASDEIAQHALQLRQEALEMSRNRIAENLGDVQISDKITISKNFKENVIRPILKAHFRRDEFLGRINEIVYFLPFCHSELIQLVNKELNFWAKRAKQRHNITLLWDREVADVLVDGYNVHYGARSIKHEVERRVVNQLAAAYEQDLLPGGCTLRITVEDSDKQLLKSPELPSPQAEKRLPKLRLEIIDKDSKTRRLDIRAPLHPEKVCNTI
Chain of UniProt O75911 (O75911 whole entry, looked up): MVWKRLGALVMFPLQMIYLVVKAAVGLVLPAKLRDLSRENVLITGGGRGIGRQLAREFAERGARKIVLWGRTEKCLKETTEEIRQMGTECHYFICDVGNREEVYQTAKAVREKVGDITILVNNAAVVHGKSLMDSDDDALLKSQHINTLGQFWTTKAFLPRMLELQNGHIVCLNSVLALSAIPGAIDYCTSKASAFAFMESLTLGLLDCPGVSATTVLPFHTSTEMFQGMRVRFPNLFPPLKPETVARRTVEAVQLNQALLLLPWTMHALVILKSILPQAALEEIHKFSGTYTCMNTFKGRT
Chain of UniProt Q9BQ75 (Q9BQ75 whole entry, looked up): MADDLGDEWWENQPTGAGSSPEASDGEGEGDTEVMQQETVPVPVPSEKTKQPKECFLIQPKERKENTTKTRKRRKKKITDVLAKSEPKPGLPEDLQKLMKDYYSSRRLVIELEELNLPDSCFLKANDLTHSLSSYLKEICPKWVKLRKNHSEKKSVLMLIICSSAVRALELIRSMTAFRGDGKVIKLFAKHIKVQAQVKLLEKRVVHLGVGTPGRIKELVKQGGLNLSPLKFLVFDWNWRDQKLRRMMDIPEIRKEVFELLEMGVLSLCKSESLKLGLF
Chain of UniProt P06732 (P06732 whole entry, looked up): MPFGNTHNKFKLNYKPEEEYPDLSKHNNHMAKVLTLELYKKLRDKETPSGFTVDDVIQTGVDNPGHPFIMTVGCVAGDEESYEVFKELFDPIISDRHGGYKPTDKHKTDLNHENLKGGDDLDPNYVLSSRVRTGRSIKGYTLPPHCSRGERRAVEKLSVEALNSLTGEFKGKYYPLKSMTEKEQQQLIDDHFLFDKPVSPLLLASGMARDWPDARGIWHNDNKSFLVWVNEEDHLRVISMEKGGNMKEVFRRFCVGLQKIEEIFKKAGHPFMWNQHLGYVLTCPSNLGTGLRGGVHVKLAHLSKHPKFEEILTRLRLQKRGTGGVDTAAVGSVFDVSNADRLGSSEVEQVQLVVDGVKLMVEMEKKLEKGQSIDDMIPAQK
Chain of UniProt Q14008 (Q14008 whole entry, looked up): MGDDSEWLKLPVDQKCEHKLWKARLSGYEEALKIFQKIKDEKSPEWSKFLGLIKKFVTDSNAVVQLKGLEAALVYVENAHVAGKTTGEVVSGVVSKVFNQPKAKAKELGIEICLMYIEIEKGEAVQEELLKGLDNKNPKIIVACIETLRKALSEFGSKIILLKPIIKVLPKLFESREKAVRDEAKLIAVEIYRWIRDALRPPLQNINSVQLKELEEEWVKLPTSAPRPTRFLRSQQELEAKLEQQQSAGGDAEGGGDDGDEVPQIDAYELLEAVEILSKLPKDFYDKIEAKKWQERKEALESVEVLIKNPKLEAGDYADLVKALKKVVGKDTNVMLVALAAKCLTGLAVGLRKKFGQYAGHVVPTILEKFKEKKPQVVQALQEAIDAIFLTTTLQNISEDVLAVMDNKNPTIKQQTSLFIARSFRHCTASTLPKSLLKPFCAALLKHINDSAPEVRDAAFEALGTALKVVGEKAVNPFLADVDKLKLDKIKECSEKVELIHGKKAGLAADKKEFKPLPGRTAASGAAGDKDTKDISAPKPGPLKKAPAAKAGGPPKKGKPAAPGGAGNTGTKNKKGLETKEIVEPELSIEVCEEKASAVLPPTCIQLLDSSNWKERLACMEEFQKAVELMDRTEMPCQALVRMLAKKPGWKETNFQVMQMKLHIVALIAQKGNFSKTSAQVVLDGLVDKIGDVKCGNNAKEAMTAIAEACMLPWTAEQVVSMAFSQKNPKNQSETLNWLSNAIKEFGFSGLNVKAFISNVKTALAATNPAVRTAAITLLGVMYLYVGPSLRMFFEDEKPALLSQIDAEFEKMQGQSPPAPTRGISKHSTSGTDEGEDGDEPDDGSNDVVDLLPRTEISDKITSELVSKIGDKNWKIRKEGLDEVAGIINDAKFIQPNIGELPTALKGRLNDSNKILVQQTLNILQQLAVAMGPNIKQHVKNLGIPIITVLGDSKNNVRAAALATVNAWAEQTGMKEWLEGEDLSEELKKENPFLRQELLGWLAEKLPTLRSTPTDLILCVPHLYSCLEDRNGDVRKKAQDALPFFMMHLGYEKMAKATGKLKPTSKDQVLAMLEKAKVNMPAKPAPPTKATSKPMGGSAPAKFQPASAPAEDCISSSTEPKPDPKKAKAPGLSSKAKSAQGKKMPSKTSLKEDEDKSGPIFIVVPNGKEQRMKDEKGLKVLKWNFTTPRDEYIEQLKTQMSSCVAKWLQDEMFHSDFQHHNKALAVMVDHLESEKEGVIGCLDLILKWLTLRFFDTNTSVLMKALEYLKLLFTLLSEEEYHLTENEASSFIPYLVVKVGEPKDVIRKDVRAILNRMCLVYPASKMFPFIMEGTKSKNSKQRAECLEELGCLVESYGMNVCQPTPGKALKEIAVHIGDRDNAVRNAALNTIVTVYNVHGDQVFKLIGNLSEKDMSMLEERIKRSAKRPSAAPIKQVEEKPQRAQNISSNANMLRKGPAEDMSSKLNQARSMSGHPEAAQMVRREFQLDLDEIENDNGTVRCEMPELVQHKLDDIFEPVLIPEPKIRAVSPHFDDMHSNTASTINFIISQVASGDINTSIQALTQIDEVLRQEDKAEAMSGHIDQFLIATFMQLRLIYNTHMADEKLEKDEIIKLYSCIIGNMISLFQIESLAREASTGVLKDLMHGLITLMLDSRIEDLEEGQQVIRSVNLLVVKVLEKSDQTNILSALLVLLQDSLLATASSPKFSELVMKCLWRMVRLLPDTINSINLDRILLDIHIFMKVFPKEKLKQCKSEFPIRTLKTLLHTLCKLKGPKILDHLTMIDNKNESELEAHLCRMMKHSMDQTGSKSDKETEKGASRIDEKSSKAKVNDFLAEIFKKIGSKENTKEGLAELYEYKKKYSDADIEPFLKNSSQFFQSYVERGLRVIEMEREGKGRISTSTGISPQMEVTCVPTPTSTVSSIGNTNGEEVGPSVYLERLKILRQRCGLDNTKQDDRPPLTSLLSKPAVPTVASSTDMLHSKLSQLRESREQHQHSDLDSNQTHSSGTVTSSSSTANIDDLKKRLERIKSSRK
Chain of UniProt Q9NRF8 (Q9NRF8 whole entry, looked up): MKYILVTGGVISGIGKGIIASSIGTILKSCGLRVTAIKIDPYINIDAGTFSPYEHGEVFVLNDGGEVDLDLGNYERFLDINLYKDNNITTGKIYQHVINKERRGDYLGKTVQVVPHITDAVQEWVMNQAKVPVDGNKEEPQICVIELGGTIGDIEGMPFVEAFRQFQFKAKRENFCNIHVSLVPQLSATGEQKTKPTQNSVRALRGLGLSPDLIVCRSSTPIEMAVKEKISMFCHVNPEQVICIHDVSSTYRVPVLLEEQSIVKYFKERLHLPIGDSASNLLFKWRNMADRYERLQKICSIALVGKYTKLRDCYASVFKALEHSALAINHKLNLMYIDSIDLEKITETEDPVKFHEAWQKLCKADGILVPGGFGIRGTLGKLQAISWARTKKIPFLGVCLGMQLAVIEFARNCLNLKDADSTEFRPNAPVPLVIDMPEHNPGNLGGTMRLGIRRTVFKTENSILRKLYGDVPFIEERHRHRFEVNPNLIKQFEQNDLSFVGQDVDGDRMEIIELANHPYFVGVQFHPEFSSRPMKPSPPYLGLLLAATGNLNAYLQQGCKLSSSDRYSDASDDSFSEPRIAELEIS

Row | Target | log2 fold change
1 | CLPB isoform 2 (UniProt Q9H078) | -0.031 (inactive)
2 | CMSS1 (UniProt Q9BQ75) | 0.035 (inactive)
3 | CTPS2 (UniProt Q9NRF8) | -0.001 (inactive)
4 | COG2 (UniProt Q14746) | -0.038 (inactive)
5 | COTL1 (UniProt Q14019) | -0.018 (inactive)
6 | CNOT2 (UniProt Q9NZN8) | 0.019 (inactive)
7 | COG5 isoform 2 (UniProt Q9UP83) | 0.034 (inactive)
8 | DLG3 isoform 2 (UniProt Q92796) | 0 (inactive)
9 | COG3 (UniProt Q96JB2) | -0.03 (inactive)
10 | DHRS3 (UniProt O75911) | 0.073 (inactive)
11 | DENND6A (UniProt Q8IWF6) | -0.101 (inactive)
12 | DHCR7 (UniProt Q9UBM7) | -0.107 (inactive)
13 | CKAP5 (UniProt Q14008) | -0.008 (inactive)
14 | DFFB (UniProt O76075) | 0.06 (inactive)
15 | CNOT4 isoform 9 (UniProt O95628) | -0.173 (inactive)
16 | DOCK8 (UniProt Q8NF50) | -0.011 (inactive)
17 | CIB1 (UniProt Q99828) | -0.128 (inactive)
18 | DAZAP1 (UniProt Q96EP5) | 0.011 (inactive)
19 | CSPP1 (UniProt Q1MSJ5) | -0.082 (inactive)
20 | DENND1B (UniProt Q6P3S1) | 0.154 (inactive)
21 | DGCR8 (UniProt Q8WYQ5) | -0.05 (inactive)
22 | CKM (UniProt P06732) | 0.008 (inactive)
23 | CSNK2B (UniProt P67870) | -0.02 (inactive)
